The values below come from PubChem BioAssay (NCI).

Holding throughout (experiment): NCI-60 one-dose screen, 48 h (100 = growth as untreated, 0 = no growth, -100 = all killed)
What all share (conditions): 10 µM

The test system of assay [1] is DU-145 prostate.
The subject of assay [2] is K-562 leukemia.
Assay [3] has as its system MDA-MB-231 breast.
In assay [4] the test system is RXF 393 renal.
Assay [5] relates to SF-268 CNS.
Assay [6] relates to SF-295 CNS.
For assay [7], the system named is SF-539 CNS.
The subject of assay [8] is UACC-257 melanoma.
The test system of assay [9] is M14 melanoma.
In assay [10] the test system is HCT-15 colon.
The test system of assay [11] is HT29 colon.
For assay [12], the system named is SNB-75 CNS.
Assay [13] relates to SNB-19 CNS.
Assay [14] deals with U251 CNS.
The subject of assay [15] is PC-3 prostate.
For assay [16], the system named is SK-MEL-5 melanoma.
Assay [17] has as its system UACC-62 melanoma.
The test system of assay [18] is LOX IMVI melanoma.
The test system of assay [19] is SK-MEL-28 melanoma.

Compounds without any hit were thinned out: in the full panel of roughly 83,000, 20% have a hit.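 Plates (96-well) were seeded with cells, treated with compound at one concentration, and incubated for 48 hours before percent growth was determined.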 Unmarked numbers belong to inactive results. Calls of active or inactive are those of the source. How the source made its calls: active means growth percent below 10; inactive means the rest.

`COc1cc(/C=C/C(=O)c2cc(-c3ccc(F)cc3)ccc2O)cc(OC)c1OC`: the growth is 91.1% in [1]; 34.5% in assay [2]; 60.7% in assay [3]; 104% in assay [4]; 85.7% in assay [5]; 95.1% in assay [6]. Besides, the growth is 89% in [7]; 68.4% in assay [8]; 86.2% in assay [9]; 84.2% in assay [10]; 87.1% in assay [11]; 91.9% in assay [12]. In addition, the growth in assay [13] is 86.8%; in assay [14], 79.9%; in [15], 54.6%; in assay [16], 48.1%; in assay [17] it was 58.5%; in assay [18] it was 48.9%. Moreover, the growth in assay [19] is 100%.
As for `O=C(NNC(=O)c1ccncc1)Nc1ccc([N+](=O)[O-])cc1`, the growth was 105% in assay [1]; 75.8% in assay [2]; 109% in assay [3]; 124% in assay [4]; 106% in assay [5]; 99.1% in [6]. Further, the growth in assay [7] was 94%; in assay [8], 116%; in assay [9] it was 116%; in [10] it was 101%; in assay [11] it was 99.5%; in [12] it was 111%. The growth was 107% in assay [13]; 113% in assay [14]; 103% in assay [15]; 112% in [16]; 113% in assay [17]; 101% in assay [18]. Also, the growth in assay [19] was 127%.
Turning to `CC(=O)Nc1ccc2c(c1)C(N1CC3CCC(CC3)C1)c1ccccc1-2` (configuration not stated), the growth in [1] was 109%; in assay [2], 58.9%; in assay [3], 91.6%; in [4] it was 81.9%; in assay [5], 92.7%; in assay [6], 101%. The growth in assay [7] is 97.2%; in [8], 84.1%; in [9], 102%; in assay [10] it was 53.3%; in assay [11] it was 75.1%; in assay [12] it was 88.6%. Besides, the growth in [13] was 107%; in [14], 77.7%; in assay [15], 34.8%; in assay [16], 49.3%; in assay [17], 60.5%; in assay [18] it was 93.3%. Besides, the growth in assay [19] was 108%.
`COc1ccc(C(=O)n2nc(CC(=O)NCc3ccccc3)nc2N)cc1`: the growth in assay [1] is 115%; in assay [2], 95.7%; in assay [3], 96.2%; in assay [4], 118%; in assay [5], 108%; in assay [6] it was 108%. Also, the growth in assay [7] is 112%; in assay [8], 105%; in assay [9], 101%; in assay [10] it was 107%; in assay [11], 108%; in [12], 92.9%. The growth in [13] is 97.3%; in assay [14], 105%; in [15], 101%; in assay [16], 111%; in assay [17] it was 93%; in [18], 101%. The growth in assay [19] is 108%.
For `O=C(O)c1cc(C(F)(F)F)cc(C(F)(F)F)c1`, the growth in assay [1] was 116%; in assay [2] it was 95.2%; in assay [3], 104%; in assay [4], 105%; in assay [5] it was 106%; in [6], 102%. For the same compound, the growth in assay [7] was 105%; in assay [8], 101%; in assay [9] it was 91.1%; in [10], 104%; in assay [11], 100%; in assay [12], 97.6%. Further, the growth in assay [13] is 118%; in assay [14] it was 103%; in [15], 97.7%; in assay [16], 109%; in assay [17] it was 108%; in [18], 99.7%. The growth in assay [19] was 103%.
For the compound `CCOC(=O)C(=O)Cc1cccnn1`, the growth was 113% in assay [1]; 110% in assay [2]; 96.4% in assay [3]; 102% in [4]; 113% in [5]; 139% in [6]. In addition, the growth was 92.4% in assay [7]; 96.2% in [8]; 103% in assay [9]; 102% in assay [10]; 101% in assay [11]; 78% in assay [12]. In addition, the growth in assay [13] was 102%; in [14] it was 96.8%; in [15] it was 91.7%; in assay [16], 108%; in [17], 99.7%; in assay [18], 99.5%. Also, the growth in [19] was 108%.
`CCOC(=O)c1cc2c(n1Cc1cccc(OC)c1)-c1oncc1CC2`: the growth in [1] is 48.4%; in assay [2], 18.5%; in assay [3], 52.7%; in assay [4] it was 11.2%; in [5] it was 44.8%; in assay [6], 3.54% (active). Besides, the growth in assay [7] is 15.8%; in assay [8] it was 43.6%; in assay [9], 16.8%; in [10] it was 28.7%; in assay [11], 4.06% (active); in assay [12], -5.1% (active). Besides, the growth in [13] is 37.4%; in assay [14], 22.4%; in [15], 32.7%; in assay [16], 8.61% (active); in assay [17], 30.8%; in assay [18], 41.7%. For the same compound, the growth in assay [19] was 37.8%.
`CC(=O)Nc1nc(C)c(C(=O)N/N=C/c2cccn2C)s1`: the growth is 106% in assay [1]; 54.3% in [2]; 102% in assay [3]; 119% in assay [4]; 95.9% in [5]; 114% in assay [6]. The growth in [7] is 103%; in assay [8], 120%; in assay [9] it was 115%; in [10], 106%; in assay [11], 101%; in [12], 109%. Besides, the growth in assay [13] is 117%; in assay [14], 103%; in assay [15] it was 94.9%; in assay [16] it was 98.4%; in assay [17], 87.7%; in assay [18], 98.4%. Also, the growth in assay [19] is 105%.
